High-throughput results as filed in PubChem.
Most compounds without a hit are left out; they make up all but 6.9% or so of the library.
Mdm2-MdmX inh: inhibitors of human Mdm2-MdmX association, primary screen, cell-based, luminescence, split luciferase, SaOS-2, uHTS. Protein Mdm4 (Homo sapiens) + E3 ubiquitin-protein ligase Mdm2 (Homo sapiens), …. SaOS-2 split-luciferase Mdm2/MdmX complementation. inhibition, % at 8 µM. actives 3% (n = 330,000). AID 485346, 2010;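 active = inhibition of at least 50% at 8 µM in the primary screen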
Beta apoptosis: inhibitors of cytokine-induced beta cell apoptosis, primary screen, luminescence; AID 435005, 2010; INS-1E cytokine-induced death, ATP luminescence, 48 h; percent of positive-control rescue, neutral wells zero; actives 0.8% (n = 300,000); protection from apoptosis, % (concentration not given with the values);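 active = Every replicate reaches about 75%, or at least half do and their mean reaches it too, limit read from the data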;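 also: 0% = cytokine-treated negative control wells and 100% = positive control rescue; higher means more ATP so stronger rescue from cytokine killing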
NR3A LBD binder: binders of NR3A ligand-binding domain, primary screen, biophysical, differential scanning fluorimetry, uHTS; Glutamate receptor ionotropic, NMDA 3A (GRIN3A) ligand-binding domain; NR3A LBD differential scanning fluorimetry, Tm shift; 0% = protein alone, 100% = glycine-bound protein; Tm shift relative to glycine control, % at 25 µM; actives 2.5% (n = 340,000); AID 1259313, 2017;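 active = melting temperature shift of at least 10% of the positive control shift, at one fixed dose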
SKKanGAS inh: S. pyogenes SKKanGAS growth inhibitors in kanamycin, primary screen, streptokinase expression inhibitor project, SKKanGAS strain, BacTiter-Glo luminescence. 6 h. inhibition, % at 7.5 µM. actives 1.3% (n = 300,000). AID 1662, 2009;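 active = mean replicate score, as percent of positive control median, at least 50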;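 also: strain carries kanamycin resistance gene driven by streptokinase promoter and grows in 40 µg/ml kanamycin; loss of luminescence reflects streptokinase promoter inhibition or plain growth inhibition; 0% = median of DMSO wells and 100% = positive control at its reference dose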
CSC inhib: cancer stem cell viability inhibitors, primary screen, luminescence; cancer stem cell-like cells viability; inhibition, % at 7.5 µM; actives 1.1% (n = 300,000); AID 2717, 2010; in the data active = inhibition above about 75%; tested in HMLE shEcad cells
MPTP block: mitochondrial permeability transition pore inhibitors, primary screen, biochemical, isolated mouse mitochondria, absorbance; Ca2+ swelling absorbance, 30 min; actives 1.4% (n = 360,000); inhibition, % at 10 µM;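 active = inhibition of 50% or more, scaled per plate between neutral and stimulator controls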;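 also: 0% = DMSO wells given calcium and 100% = 1 mM EGTA wells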
Mdm2-MdmX conf: Mdm2-MdmX complex disruptors, retested hits, confirmation, luminescence, single concentration. shares compounds with Mdm2-MdmX inh. Mdm2-MdmX binding, luminescent assay. inhibition, % at 8 µM. actives 55% (n = 10,000). AID 489028, 2010; in the data active = inhibition above about 40%
FLuc counter: full-length luciferase signal inhibition, confirmation, counter-screen for Mdm2/MdmX interaction inhibitor project, cell-based, single concentration, SaOS-2; shares compounds with Mdm2-MdmX inh; SaOS-2 full-length luciferase counterscreen, luminescence; inhibition, % at 8 µM; actives 77% (n = 6,200); AID 504607, 2011;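 active = mean inhibition at 8 µM reaching about 37%, which flags the compound as non-specific, limit read from the data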;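 also: p53-null SaOS-2 cells with luciferase driven by a doxycycline-inducible promoter; compound on cells about two nights before reading with doxycycline added after day one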
Rh123 counter: fluorescence retest of MPTP screen hits in isolated mitochondria, single concentration; AID 624504, 2012; inhibition, % at 10 µM; shares compounds with MPTP block; membrane potential, Rhodamine 123 fluorescence; actives 78% (n = 5,000); in the data active = inhibition above about 22%;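 also: 0% = DMSO vehicle and 100% = positive control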
MPTP swell DR: mitochondrial permeability transition pore inhibitors, dose response, biochemical, absorbance, uHTS hits | shares compounds with MPTP block | isolated mitochondria swelling | IC50, µM | actives 58% (n = 780) | AID 651561, 2012; in the data active = IC50 below about 20 µM
MPTP cs DR: fluorescent counter-screen in isolated mitochondria, dose response, counter-screen for MPTP inhibitor project, biochemical, fluorescence, uHTS hits; shares compounds with MPTP block; AID 651564, 2012; isolated mitochondria counterscreen, fluorescence read-out; IC50, µM; actives 49% (n = 780); in the data active = IC50 below about 80 µM
* = called active by the depositor; nt = no result given.

SMILES	Mdm2-MdmX inh	Beta apoptosis	NR3A LBD binder	SKKanGAS inh	CSC inhib	MPTP block	Mdm2-MdmX conf	FLuc counter	others
C/C=C(\C)C(=O)N[C@@H](c1ccccc1)[C@@H](O)C(=O)O[C@H]1C[C@@]2(O)[C@@H](OC(=O)c3ccccc3)C3[C@](C)(C(=O)[C@H](OC(C)=O)C(=C1C)C2(C)C)[C@H](O)C[C@H]1OC[C@@]31OC(C)=O (some centres not stated)	40	5	-3	9	-11	0	nt	nt
CCCCc1ncc(CN2CCCC(C(=O)c3ccc(SC)cc3)C2)[nH]1 (configuration not stated)	0	51	1	-1	1	0	nt	nt
CN1[C@@H]2CC[C@H]1CC(OC1c3ccccc3CCc3ccccc31)C2 (some centres not stated)	71*	nt	-1	nt	33	97*	32	70*	Rh123 counter=1;MPTP swell DR=7.8*;MPTP cs DR=>80
CC(=O)O[C@@H]1/C=C/[C@](C)(O)C[C@@H](C)C/C=C/[C@H]2[C@@H]3O[C@]3(C)[C@@H](C)[C@H]3[C@H](Cc4ccccc4)NC(=O)[C@@]312	78*	19	-2	-1	50	0	51*	42*
C[N+]12CCC(CC1)C(C(O)(c1cccc(Cl)c1)c1cccc(Cl)c1)C2 (configuration not stated)	3	-2	-2	-3	-5	-4	nt	nt
CCCCCc1nc2ccccc2c(=O)n1-c1ccccc1[N+](=O)[O-]	-33	0	-2	4	-3	2	nt	nt
CN(CCc1nnc(N)s1)[N+](=O)[O-]	17	-3	0	-6	-1	-2	nt	nt
CCCCCn1c(=O)c(C(=O)Nc2ccccc2)c(O)c2ccccc21	31	46	-2	-1	16	9	nt	nt
CC/C(=C\C=C\[C@@H]1C=C[C@@H]2CCC[C@H]2[C@@H]1C(=O)c1ccc[nH]1)[C@@H]1O[C@@H]([C@@H](C)C(=O)O)CC[C@@H]1C	84*	35	0	131*	90*	nt	74*	37*
O=c1c2ccccc2nc(/C=C/c2ccc([N+](=O)[O-])o2)n1-c1ccc(O)cc1	75*	nt	0	9	nt	0	85*	23
Fc1ccc(C(OCCN2CCN(CCCc3ccccc3)CC2)c2ccc(F)cc2)cc1	83*	102*	3	5	98*	97*	59*	30	Rh123 counter=3
Cc1ccccc1C(O)(Cc1ccccc1)C1CN2CCC1CC2 (configuration not stated)	54*	-16	1	-1	29	62*	61*	69*	Rh123 counter=-7;MPTP swell DR=16*;MPTP cs DR=>80
COC(=O)[C@@H]1[C@@H](C(=O)OC)C2(c3ccccc3-c3ccccc32)N(c2ccc(Cl)cc2)N1C#N	101*	50	3	0	-10	-1	18	nt
COC12CCC3(CC1C(C)(O)C(C)(C)C)[C@H]1Cc4ccc(OC5OC(C(=O)O)[C@@H](O)C(O)[C@H]5O)c5c4[C@@]3(CCN1CC1CC1)C2O5 (some centres not stated)	-6	nt	0	nt	nt	0	nt	nt
CCCCCc1nc2c(c(=O)c3ccccc3n2C)c(=O)n1C1CCCCCC1	69*	111*	4	94*	149*	87*	35	nt	Rh123 counter=-5
CCCCn1nnnc1C(CCc1ccccc1)N1CCC2(CC1)C(=O)NCN2c1ccccc1 (configuration not stated)	nt	nt	nt	nt	nt	1	nt	nt
Cc1ccc(OP2(=O)Nc3cc(C)c(C)cc3S2)cc1 (configuration not stated)	nt	nt	-2	nt	nt	-3	nt	nt
O=C(c1cc(C(=O)NCc2ccccc2)c(=O)n(Cc2ccccc2)c1)c1cc(Cl)ccc1O	56*	9	13*	26	49	82*	29	nt	Rh123 counter=75*
COC(=O)C1=C(c2ccc(F)cc2OCc2ccccc2)C[C@@H]2CC[C@H]1N2C(=O)NC1CCN(Cc2ccccc2)CC1	76*	0	-1	nt	14	1	37	60*
Cc1ccccc1-n1c(/C=C/c2ccccn2)nc2ccccc2c1=O	58*	-2	-7	-8	15	1	35	67*
C[C@H]1O[C@@H](O[C@H]2[C@@H](O)C[C@H](O[C@H]3[C@@H](O)C[C@H](O[C@H]4CC[C@@]5(C)[C@H](CC[C@@H]6[C@@H]5CC[C@]5(C)[C@@H](C7=CC(=O)OC7)CC[C@]65O)C4)O[C@@H]3C)O[C@@H]2C)C[C@H](O)[C@@H]1O	nt	nt	-1	nt	nt	nt	nt	nt
CC(C)(C)c1cc(C=C(C#N)C#N)cc(C(C)(C)C)c1O	96*	117*	3	nt	81*	108*	94*	12	Rh123 counter=89*
CC1(C)C2([N+](=O)[O-])CNCC1([N+](=O)[O-])CNC2	7	-4	1	-8	-6	0	nt	nt
CN(C)c1ccc(C=C(C#N)C#N)cc1	28	3	5	0	2	0	nt	nt
COC(=O)C1=C(c2cc3ccccc3s2)C[C@@H]2CC[C@H]1N2C(=O)N1CCC(C)CC1	-10	-3	10	15	31	-1	nt	nt
SMILES	Mdm2-MdmX inh	Beta apoptosis	NR3A LBD binder	SKKanGAS inh	CSC inhib	MPTP block	Mdm2-MdmX conf	FLuc counter	others
Ic1ccccc1CN[C@@H]1C2CCN(CC2)[C@@H]1C(c1ccccc1)c1ccccc1	94*	nt	-5	nt	nt	87*	42*	66*	Rh123 counter=1
c1ccc(CCCN2CCN(CCOC(c3ccccc3)c3ccccc3)CC2)cc1	50*	14	-5	-2	69	80*	34	80*	Rh123 counter=-2
O=c1[nH]c2ccccc2n1C1CCN(C(c2nnnn2-c2ccc3c(c2)OCCO3)C2CC2)CC1 (configuration not stated)	nt	nt	nt	nt	nt	-1	nt	nt
Cc1ccc(NC(=O)[C@@H](NC(=O)N2C[C@H]3C[C@@H](C2)c2cccc(=O)n2C3)C(C)C)cc1	-3	-4	-2	-1	-13	-1	nt	nt
C[C@]12CCC3C(CCC4=CC(O)CC[C@@]43/C=N/O)C1(O)CCC2C1=CC(=O)OC1 (some centres not stated)	58*	-3	1	1	115*	0	72*	19
COc1cc2c3cc1Oc1cc(ccc1O)C[C@@H]1c4c(cc(OC)c(O)c4Oc4ccc(cc4)C[C@H]3N(C)CC2)CCN1C	92*	1	1	-1	7	5	76*	50*
Cn1ncnc2c(=O)n(C)c(=O)nc1-2	92*	125*	-1	25	176*	1	84*	21
CN1CN(c2ccccc2)C2(CCN(CCCSc3ccccc3NC(=O)/C=C/c3ccccc3)CC2)C1=O	nt	nt	-3	nt	nt	0	nt	nt
